# According to paper PMC7862700, “An all-to-all approach to the identification of sequence-specific readers for epigenetic DNA modifications on cytosine”:
# Experiments:
# Assay in all cases: DAPPL (digital affinity profiling via proximity ligation, sequencing); 10 mM Tris-HCl pH 7.5, 50 mM NaCl, 1 mM DTT, 4% glycerol, room temperature, 30 min; GST-TFs on glutathione beads, 16-mer random dsDNA library, 0.1% formaldehyde crosslink after washing; high values mean tight binding
# FLI1 = target: T1, FLI1 (Homo sapiens, UniProt Q01543 1-452); settings: protein: recombinant; tags: N-terminal GST; dsDNA, one strand shown
# T1 sequence: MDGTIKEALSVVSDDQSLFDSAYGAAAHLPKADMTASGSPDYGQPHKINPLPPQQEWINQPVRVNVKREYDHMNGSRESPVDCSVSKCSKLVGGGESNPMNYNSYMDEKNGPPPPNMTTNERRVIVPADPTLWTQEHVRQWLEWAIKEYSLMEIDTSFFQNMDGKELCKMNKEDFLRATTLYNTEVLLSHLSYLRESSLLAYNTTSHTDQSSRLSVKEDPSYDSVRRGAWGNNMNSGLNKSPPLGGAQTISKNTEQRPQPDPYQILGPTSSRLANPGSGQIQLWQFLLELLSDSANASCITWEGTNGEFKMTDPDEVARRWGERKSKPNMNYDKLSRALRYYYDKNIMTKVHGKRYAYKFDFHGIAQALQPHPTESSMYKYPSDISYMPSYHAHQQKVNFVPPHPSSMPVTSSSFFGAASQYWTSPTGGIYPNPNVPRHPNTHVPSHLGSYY
# Procedure, shortened: (§1)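 After expression in yeast as GST fusions, human transcription factors were bound to glutathione beads, DNA-barcoded and mixed with a tag-only sample. The pools were incubated with 200 nmole of a 16-mer random double-stranded DNA library in Tris/NaCl/DTT/glycerol buffer (30 min, room temperature), washed and crosslinked with 0.1% formaldehyde. Proximity ligation with BsaI/T4 ligase ran for 1 h at 37 °C, before PCR amplification and sequencing on an Illumina NextSeq500. Binding signal is a hexamer's read frequency for a factor divided by its frequency for the tag-only sample.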
# ELK1 = target: T2, ELK1 (Homo sapiens, UniProt P19419 1-428); settings: protein: recombinant; tags: N-terminal GST; dsDNA, one strand shown
# T2 sequence: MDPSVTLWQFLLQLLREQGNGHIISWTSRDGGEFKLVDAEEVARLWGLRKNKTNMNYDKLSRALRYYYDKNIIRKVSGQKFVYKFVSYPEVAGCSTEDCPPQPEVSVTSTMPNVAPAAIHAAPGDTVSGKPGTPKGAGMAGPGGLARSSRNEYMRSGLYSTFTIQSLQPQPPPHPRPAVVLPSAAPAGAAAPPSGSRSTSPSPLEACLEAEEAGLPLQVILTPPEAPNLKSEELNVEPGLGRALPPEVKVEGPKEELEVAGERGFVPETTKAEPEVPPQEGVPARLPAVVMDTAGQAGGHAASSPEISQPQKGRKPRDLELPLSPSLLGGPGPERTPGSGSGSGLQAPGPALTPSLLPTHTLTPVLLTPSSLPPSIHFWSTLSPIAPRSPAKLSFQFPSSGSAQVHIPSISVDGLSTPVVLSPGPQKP
# Procedure, shortened: as §1
# GABPA = target: T3, GABPA (Homo sapiens, UniProt Q06546 1-454); settings: protein: recombinant; tags: N-terminal GST; dsDNA, one strand shown
# T3 sequence: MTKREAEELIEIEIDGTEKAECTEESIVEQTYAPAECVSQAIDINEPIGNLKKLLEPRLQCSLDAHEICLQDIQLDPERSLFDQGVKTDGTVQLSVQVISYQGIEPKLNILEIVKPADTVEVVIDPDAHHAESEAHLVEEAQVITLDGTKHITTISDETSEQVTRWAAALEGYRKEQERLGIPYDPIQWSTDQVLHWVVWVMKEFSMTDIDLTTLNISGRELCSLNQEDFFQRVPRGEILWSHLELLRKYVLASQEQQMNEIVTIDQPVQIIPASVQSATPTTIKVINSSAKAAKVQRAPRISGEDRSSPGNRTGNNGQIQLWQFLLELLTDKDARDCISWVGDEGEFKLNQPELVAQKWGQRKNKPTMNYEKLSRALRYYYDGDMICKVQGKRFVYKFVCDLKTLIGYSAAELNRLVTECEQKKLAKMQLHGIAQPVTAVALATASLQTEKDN
# Procedure, shortened: as §1
# ERG = target: T4, ERG (Homo sapiens, UniProt P11308 1-479); settings: protein: recombinant; tags: N-terminal GST; dsDNA, one strand shown
# T4 sequence: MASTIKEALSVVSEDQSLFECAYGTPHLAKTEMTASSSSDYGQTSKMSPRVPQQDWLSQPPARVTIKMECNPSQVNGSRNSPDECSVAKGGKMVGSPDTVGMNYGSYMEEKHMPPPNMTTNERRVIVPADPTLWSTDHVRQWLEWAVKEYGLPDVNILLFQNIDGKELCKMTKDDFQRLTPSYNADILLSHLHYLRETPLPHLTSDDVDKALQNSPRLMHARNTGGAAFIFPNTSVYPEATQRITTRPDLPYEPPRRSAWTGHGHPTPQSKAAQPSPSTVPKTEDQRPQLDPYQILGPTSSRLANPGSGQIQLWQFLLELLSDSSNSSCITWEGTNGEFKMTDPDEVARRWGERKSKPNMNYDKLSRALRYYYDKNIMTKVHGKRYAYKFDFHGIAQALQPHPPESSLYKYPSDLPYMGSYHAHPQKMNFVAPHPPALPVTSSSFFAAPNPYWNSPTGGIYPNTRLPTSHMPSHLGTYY
# Procedure, shortened: as §1
# ELF1 = ELF1 (Homo sapiens, UniProt P32519 1-619); settings: protein: recombinant; tags: N-terminal GST; dsDNA, one strand shown
# Chain of ELF1 (P32519 whole entry): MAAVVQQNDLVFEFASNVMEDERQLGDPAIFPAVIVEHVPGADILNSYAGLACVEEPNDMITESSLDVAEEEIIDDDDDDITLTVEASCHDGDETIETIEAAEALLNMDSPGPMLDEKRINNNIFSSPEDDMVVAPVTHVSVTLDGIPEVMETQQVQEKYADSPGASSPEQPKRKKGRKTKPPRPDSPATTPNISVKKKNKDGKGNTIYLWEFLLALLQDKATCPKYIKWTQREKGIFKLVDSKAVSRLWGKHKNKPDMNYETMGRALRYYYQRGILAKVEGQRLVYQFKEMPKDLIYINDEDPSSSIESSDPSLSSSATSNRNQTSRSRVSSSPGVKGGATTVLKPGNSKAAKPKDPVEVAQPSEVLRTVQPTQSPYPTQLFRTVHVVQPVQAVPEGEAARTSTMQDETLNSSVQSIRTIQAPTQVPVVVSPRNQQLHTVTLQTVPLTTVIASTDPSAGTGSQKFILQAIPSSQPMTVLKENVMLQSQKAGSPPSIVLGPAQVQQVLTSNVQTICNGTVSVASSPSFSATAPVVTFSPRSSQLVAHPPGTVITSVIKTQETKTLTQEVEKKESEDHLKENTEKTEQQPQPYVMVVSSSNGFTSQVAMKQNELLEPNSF
# Procedure, shortened: as §1
# EHF = target: T5, EHF (Homo sapiens, UniProt Q9NZC4 1-300); settings: protein: recombinant; tags: N-terminal GST; dsDNA, one strand shown
# T5 sequence: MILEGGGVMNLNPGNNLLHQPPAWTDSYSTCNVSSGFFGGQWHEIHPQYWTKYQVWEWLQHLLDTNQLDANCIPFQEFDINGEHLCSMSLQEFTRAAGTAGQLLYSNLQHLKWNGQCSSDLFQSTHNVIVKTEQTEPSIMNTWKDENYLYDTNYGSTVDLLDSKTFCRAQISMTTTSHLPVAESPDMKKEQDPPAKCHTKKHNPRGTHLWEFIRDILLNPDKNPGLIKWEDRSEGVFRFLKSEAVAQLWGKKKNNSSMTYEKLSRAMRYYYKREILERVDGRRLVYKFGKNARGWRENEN
# Procedure, shortened: as §1
# SPI1 = SPI1 (Homo sapiens, UniProt P17947 1-270); settings: protein: recombinant; tags: N-terminal GST; dsDNA, one strand shown
# Procedure, shortened: as §1
# SPIB = SPIB (Homo sapiens, UniProt Q01892 1-262); settings: protein: recombinant; tags: N-terminal GST; dsDNA, one strand shown
# Chain of SPIB (Q01892 whole entry): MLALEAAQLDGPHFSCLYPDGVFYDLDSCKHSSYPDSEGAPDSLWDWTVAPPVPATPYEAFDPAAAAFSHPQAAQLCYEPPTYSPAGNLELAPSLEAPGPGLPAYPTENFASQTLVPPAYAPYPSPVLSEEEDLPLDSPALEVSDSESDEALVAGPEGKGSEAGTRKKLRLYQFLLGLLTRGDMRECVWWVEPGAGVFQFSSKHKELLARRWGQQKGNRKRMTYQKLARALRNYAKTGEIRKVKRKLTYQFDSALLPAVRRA
# Procedure, shortened: as §1
# ELK3 = target: T6, ELK3 (Homo sapiens, UniProt P41970 1-407); settings: protein: recombinant; tags: N-terminal GST; dsDNA, one strand shown
# T6 sequence: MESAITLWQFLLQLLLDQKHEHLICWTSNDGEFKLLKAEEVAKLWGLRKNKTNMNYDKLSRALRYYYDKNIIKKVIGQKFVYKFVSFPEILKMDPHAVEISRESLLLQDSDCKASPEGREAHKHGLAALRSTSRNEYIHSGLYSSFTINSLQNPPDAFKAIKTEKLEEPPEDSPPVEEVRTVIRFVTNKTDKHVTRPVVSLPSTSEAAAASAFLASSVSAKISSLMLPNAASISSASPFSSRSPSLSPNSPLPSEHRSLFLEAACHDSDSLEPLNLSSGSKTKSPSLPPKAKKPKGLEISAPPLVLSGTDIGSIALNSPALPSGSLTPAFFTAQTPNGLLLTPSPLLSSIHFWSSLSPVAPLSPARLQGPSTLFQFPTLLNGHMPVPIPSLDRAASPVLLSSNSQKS
# Procedure, shortened: as §1
# FEV = target: T7, FEV (Homo sapiens, UniProt Q99581 1-238); settings: protein: recombinant; tags: N-terminal GST; dsDNA, one strand shown
# T7 sequence: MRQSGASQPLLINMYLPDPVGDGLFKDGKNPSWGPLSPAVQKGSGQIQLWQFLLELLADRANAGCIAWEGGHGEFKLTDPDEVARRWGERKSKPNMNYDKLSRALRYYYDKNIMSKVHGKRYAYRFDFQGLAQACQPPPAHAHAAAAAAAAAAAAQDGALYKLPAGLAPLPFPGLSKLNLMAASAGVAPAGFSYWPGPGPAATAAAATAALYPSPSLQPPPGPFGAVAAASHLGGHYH
# Procedure, shortened: as §1
# ETV5 = ETV5 (Homo sapiens, UniProt P41161 1-510); settings: protein: recombinant; tags: N-terminal GST; dsDNA, one strand shown
# Chain of ETV5 (P41161 whole entry): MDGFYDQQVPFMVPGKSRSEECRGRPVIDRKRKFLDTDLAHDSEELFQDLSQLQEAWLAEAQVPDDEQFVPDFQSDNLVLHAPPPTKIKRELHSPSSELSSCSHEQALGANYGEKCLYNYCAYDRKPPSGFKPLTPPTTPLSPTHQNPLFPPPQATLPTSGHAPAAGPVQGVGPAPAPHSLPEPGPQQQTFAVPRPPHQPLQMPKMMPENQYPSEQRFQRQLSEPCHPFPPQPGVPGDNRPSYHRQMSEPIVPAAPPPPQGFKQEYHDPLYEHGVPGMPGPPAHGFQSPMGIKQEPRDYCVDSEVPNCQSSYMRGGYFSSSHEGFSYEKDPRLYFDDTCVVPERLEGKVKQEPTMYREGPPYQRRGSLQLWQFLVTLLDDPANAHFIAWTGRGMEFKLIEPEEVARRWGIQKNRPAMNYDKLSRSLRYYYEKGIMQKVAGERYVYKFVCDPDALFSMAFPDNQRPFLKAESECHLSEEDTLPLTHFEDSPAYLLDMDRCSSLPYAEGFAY
# Procedure, shortened: as §1
# HSF1 = HSF1 (Homo sapiens, UniProt Q00613 1-529); settings: protein: recombinant; tags: N-terminal GST; chain copies: 3; dsDNA, one strand shown
# Chain of HSF1 (Q00613 whole entry): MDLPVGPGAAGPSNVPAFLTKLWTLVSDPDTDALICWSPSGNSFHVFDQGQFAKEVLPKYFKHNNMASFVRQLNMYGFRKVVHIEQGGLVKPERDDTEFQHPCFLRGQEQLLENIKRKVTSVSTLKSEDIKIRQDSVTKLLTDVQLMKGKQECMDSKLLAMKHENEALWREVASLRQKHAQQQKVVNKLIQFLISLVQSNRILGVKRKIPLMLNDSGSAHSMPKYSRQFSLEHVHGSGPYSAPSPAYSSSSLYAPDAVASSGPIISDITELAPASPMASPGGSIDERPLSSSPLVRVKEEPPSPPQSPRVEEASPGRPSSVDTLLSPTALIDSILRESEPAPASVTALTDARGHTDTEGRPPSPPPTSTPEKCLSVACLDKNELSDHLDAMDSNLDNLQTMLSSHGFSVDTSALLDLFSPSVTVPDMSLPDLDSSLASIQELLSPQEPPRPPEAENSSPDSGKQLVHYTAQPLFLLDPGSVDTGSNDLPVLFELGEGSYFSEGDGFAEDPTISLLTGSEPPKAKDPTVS
# Procedure, shortened: as §1
# SPIC = target: T8, SPIC (Homo sapiens, UniProt Q8N5J4 1-248); settings: protein: recombinant; tags: N-terminal GST; dsDNA, one strand shown
# T8 sequence: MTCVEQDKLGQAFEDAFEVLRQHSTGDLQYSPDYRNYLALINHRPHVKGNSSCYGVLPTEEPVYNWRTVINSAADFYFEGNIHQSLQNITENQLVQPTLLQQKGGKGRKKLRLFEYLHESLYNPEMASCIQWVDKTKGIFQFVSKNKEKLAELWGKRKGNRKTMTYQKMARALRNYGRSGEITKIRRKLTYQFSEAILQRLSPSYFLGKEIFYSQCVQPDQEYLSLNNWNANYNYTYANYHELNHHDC
# Procedure, shortened: as §1
# ELF4 = ELF4 (Homo sapiens, UniProt Q99607 1-663); settings: protein: recombinant; tags: N-terminal GST; dsDNA, one strand shown
# Chain of ELF4 (Q99607 whole entry): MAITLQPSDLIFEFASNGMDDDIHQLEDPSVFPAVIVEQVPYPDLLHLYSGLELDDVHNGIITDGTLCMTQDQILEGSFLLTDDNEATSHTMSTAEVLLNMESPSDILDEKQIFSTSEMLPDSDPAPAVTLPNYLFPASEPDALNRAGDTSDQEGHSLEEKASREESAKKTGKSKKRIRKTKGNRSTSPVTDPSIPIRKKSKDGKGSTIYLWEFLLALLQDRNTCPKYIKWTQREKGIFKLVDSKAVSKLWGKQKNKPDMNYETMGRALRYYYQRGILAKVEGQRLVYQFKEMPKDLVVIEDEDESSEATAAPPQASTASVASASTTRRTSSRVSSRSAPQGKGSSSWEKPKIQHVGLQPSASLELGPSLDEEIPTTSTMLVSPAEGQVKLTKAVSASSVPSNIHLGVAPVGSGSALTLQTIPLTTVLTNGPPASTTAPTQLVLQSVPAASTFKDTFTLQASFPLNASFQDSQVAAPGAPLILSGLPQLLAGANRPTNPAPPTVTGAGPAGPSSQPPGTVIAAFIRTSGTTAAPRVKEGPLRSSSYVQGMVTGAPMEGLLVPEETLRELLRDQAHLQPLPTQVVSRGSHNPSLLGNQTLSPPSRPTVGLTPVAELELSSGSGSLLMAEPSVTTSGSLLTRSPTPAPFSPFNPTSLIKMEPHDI
# Procedure, shortened: as §1
# ELK4 = target: T9, ELK4 (Homo sapiens, UniProt P28324-2 1-405); settings: protein: recombinant; tags: N-terminal GST; dsDNA, one strand shown
# T9 sequence: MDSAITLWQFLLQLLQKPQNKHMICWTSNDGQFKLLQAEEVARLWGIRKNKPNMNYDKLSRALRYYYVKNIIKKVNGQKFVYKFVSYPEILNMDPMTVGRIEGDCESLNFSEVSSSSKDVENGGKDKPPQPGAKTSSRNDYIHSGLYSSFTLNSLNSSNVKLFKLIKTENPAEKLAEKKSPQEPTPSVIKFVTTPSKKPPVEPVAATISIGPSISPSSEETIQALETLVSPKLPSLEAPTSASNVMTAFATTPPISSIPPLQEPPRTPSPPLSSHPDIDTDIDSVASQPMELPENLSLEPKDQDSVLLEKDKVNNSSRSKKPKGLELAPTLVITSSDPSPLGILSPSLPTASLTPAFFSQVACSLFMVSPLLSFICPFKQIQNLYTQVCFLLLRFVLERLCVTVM
# Procedure, shortened: as §1
# ETV2 = target: T10, ETV2 (Homo sapiens, UniProt O00321 1-342); settings: protein: recombinant; tags: N-terminal GST; dsDNA, one strand shown
# T10 sequence: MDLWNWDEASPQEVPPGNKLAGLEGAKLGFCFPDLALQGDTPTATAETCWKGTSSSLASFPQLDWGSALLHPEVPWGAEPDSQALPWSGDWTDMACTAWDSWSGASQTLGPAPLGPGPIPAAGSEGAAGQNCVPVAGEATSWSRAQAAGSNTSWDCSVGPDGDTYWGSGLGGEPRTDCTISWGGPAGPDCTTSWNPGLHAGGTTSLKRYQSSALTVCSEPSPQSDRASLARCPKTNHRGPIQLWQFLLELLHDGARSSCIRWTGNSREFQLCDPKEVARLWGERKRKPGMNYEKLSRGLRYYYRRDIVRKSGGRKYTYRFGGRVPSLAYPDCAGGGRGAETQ
# Procedure, shortened: as §1
# ELF3 = target: T11, ELF3 (Homo sapiens, UniProt P78545 1-371); settings: protein: recombinant; tags: N-terminal GST; dsDNA, one strand shown
# T11 sequence: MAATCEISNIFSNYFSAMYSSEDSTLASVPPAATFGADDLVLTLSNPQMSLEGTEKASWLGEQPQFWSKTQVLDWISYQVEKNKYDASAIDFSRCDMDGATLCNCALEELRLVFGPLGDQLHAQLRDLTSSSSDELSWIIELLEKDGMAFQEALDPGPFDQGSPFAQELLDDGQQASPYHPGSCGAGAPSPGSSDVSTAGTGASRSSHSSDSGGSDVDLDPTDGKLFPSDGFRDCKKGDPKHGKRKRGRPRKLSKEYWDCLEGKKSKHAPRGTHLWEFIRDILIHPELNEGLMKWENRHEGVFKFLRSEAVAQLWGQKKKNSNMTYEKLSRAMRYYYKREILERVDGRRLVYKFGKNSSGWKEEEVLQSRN
# Procedure, shortened: as §1
# CRX = CRX (Homo sapiens, UniProt O43186 1-299); settings: protein: recombinant; tags: N-terminal GST; dsDNA, one strand shown
# Chain of CRX (O43186 whole entry): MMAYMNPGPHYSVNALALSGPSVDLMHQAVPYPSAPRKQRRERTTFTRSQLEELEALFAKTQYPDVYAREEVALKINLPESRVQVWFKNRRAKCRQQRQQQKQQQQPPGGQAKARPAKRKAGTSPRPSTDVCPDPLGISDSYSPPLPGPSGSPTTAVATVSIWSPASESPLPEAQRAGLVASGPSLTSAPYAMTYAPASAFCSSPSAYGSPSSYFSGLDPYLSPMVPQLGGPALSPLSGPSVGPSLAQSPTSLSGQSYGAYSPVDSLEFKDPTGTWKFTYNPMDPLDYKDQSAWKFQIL
# Procedure, shortened: as §1
# ETV1 = ETV1 (Homo sapiens, UniProt P50549 1-477); settings: protein: recombinant; tags: N-terminal GST; dsDNA, one strand shown
# Chain of ETV1 (P50549 whole entry): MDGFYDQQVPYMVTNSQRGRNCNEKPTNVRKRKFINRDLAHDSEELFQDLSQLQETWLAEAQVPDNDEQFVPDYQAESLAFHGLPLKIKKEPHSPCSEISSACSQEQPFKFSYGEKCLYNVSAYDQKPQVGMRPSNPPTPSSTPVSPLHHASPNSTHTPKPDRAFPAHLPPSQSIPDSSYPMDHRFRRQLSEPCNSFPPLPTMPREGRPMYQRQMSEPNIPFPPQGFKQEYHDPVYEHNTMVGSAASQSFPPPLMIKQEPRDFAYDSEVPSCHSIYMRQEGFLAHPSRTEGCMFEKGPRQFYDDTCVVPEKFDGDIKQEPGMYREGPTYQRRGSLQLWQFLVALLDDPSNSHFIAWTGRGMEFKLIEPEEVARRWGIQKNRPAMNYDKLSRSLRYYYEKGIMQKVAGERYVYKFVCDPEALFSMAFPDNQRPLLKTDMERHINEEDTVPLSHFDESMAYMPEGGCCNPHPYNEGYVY
# Procedure, shortened: as §1
sequence,measurement,setting,value
TTCTAG,binding signal,FLI1,"1.27 fold enrichment (6-mer frequency, TF over GST control)"
same,binding signal,ELK1,"1.26 fold enrichment (6-mer frequency, TF over GST control)"
same,binding signal,GABPA,"1.38 fold enrichment (6-mer frequency, TF over GST control)"
same,binding signal,ERG,"1.33 fold enrichment (6-mer frequency, TF over GST control)"
same,binding signal,ELF1,"1.25 fold enrichment (6-mer frequency, TF over GST control)"
same,binding signal,EHF,"1.2 fold enrichment (6-mer frequency, TF over GST control)"
same,binding signal,SPI1,"1.2 fold enrichment (6-mer frequency, TF over GST control)"
same,binding signal,SPIB,"1.14 fold enrichment (6-mer frequency, TF over GST control)"
same,binding signal,ELK3,"1.3 fold enrichment (6-mer frequency, TF over GST control)"
same,binding signal,FEV,"1.15 fold enrichment (6-mer frequency, TF over GST control)"
same,binding signal,ETV5,"1.11 fold enrichment (6-mer frequency, TF over GST control)"
same,binding signal,HSF1,"7.56 fold enrichment (6-mer frequency, TF over GST control)"
same,binding signal,SPIC,"1.29 fold enrichment (6-mer frequency, TF over GST control)"
same,binding signal,ELF4,"1.22 fold enrichment (6-mer frequency, TF over GST control)"
same,binding signal,ELK4,"1.22 fold enrichment (6-mer frequency, TF over GST control)"
same,binding signal,ETV2,"1.18 fold enrichment (6-mer frequency, TF over GST control)"
same,binding signal,ELF3,"1.42 fold enrichment (6-mer frequency, TF over GST control)"
same,binding signal,CRX,"2.67 fold enrichment (6-mer frequency, TF over GST control)"
same,binding signal,ETV1,"1.2 fold enrichment (6-mer frequency, TF over GST control)"
